Drawing on PubChem BioAssay (EPA / NIEHS), this text covers outcome and AC50 for four compounds.

Calls of active or inactive are those of the source. The calls were made as follows: active = hit-call score of the fitted dose curve at least 0.9, where 1 is the maximum; inactive = score below 0.9.

Assay [1] can be described thus: ATG_GLI_CIS: Attagene CIS-FACTORIAL HepG2 Assay for human Zinc Finger Protein GLI1 (AID 2282945). Conditions: HepG2, Attagene cis-factorial reporter mRNA, GLI element; actives raise or lower the signal. An outline of the steps: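 Bidirectional curve fits relative to DMSO, using reporter mRNA levels from RT-PCR plus capillary electrophoresis. Cells were HepG2 transiently carrying cis-regulated reporter constructs, harvested 24 h after dosing.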

Assay [2] addresses Bile acid receptor (Homo sapiens) (UniProt Q96RI1). Briefly: ATG_IR1_CIS: Attagene CIS-FACTORIAL HepG2 Assay for human Nuclear Receptor Subfamily 1 Group H Member 4 (NR1H4), IR1 submotif (AID 2282946). The settings on record: IR1 reporter transcription, actives raise or lower the signal. In a few lines: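 HepG2 cells transiently transfected with multiplexed cis-element reporter units read endogenous transcription factor activity. After 24 h compound exposure, reporter mRNA was quantified by RT-PCR, fluorescent labelling, HpaI digestion and capillary electrophoresis; bidirectional fitting versus DMSO baseline.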

Assay [3] can be described thus: ATG_ISRE_CIS: Attagene CIS-FACTORIAL HepG2 Assay for human Interferon Regulatory Factor 1 (IRF1) binding to an Interferon-Stimulated Response Element (ISRE) (AID 2282948). The settings on record: HepG2 ISRE cis-reporter (Attagene), mRNA transcription readout; actives raise or lower the signal. In a few lines:
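Signal reflects induction or loss of ISRE-linked reporter mRNA in transiently transfected HepG2 cells after a 24 h treatment, detected by fluorescent RT-PCR fragments on capillary electrophoresis and normalised to DMSO.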

A short description of assay [4]: ATG_M_32_CIS: Attagene CIS-FACTORIAL HepG2 Assay for M32 Transcription Factor (Internal Marker) (AID 2282949).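 Also: background control marker of the multiplexed CIS panel rather than a real target.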 Conditions: HepG2 Attagene cis-factorial M32 reporter, mRNA; actives raise or lower the signal. In a few lines:
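HepG2 transfectants (cis-regulated reporter transcription units) dosed 24 h. Reporter mRNA by RT-PCR plus CE, analysed as gain or loss relative to DMSO.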

Assay [5] in a line: ATG_M_06_CIS: Attagene CIS-FACTORIAL HepG2 Assay for M06 Transcription Factor (Internal Marker) (AID 2282950). Conditions: HepG2 Attagene CIS-FACTORIAL M06 internal marker reporter; actives raise or lower the signal. An outline of the steps:
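HepG2 liver cells, 24 h exposure. Reporter transcripts from transfected cis-element constructs quantified by RT-PCR/capillary electrophoresis fluorescence. Bidirectional curve fit against DMSO.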

In assay [6] the target is Hypoxia-inducible factor 1-alpha (Homo sapiens) (UniProt Q16665). Put plainly: ATG_HIF1a_CIS: Attagene CIS-FACTORIAL HepG2 Assay for human Hypoxia Inducible Factor 1 (HIF1A) (AID 2282951). The settings on record: HepG2 Attagene cis-factorial HIF1a reporter transcription; actives raise or lower the signal. In a few lines: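 Transient MRTU transfection of human HepG2 liver cells, 24 h compound treatment, then total RNA isolation, oligo(dT) reverse transcription, PCR amplification, fluorescent labelling and capillary electrophoresis of reporter fragments. Gain or loss relative to DMSO.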
Sequence of Hypoxia-inducible factor 1-alpha (Homo sapiens) (Q16665 whole entry, looked up, the tested form may be a part): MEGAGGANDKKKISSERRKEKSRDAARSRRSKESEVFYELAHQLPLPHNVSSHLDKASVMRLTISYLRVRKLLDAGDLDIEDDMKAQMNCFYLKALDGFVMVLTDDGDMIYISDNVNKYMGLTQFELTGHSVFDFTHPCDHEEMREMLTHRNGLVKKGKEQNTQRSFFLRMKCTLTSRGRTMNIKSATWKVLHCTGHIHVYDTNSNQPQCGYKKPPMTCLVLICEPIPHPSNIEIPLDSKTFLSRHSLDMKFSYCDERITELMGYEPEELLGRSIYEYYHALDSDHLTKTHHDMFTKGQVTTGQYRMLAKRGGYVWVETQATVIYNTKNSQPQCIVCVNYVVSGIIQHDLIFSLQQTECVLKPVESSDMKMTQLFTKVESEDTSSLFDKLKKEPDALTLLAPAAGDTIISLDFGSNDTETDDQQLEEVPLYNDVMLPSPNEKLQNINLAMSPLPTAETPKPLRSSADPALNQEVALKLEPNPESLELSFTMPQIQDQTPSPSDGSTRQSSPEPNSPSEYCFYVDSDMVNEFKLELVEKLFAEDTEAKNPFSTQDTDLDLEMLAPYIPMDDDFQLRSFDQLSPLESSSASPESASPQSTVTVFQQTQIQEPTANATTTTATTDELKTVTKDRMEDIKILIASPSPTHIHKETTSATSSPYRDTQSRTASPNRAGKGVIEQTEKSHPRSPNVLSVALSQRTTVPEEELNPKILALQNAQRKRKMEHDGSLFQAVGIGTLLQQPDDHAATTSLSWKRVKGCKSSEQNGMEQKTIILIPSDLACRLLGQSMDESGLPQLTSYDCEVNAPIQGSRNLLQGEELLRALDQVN

Assay [7] deals with Hepatocyte nuclear factor 6 (Homo sapiens) (UniProt Q9UBC0). Briefly: ATG_HNF6_CIS: Attagene CIS-FACTORIAL HepG2 Assay for human Hepatocyte Nuclear Factor 6 (HNF6) (AID 2282952). The settings on record: HepG2 Attagene cis-factorial HNF6 reporter transcription; actives raise or lower the signal. In a few lines:
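Twenty-four-hour chemical treatment of reporter-transfected HepG2 cells precedes RNA isolation, DNase-treated reverse transcription and PCR of reporter sequences. Labelled fragments are sized by capillary electrophoresis and fitted bidirectionally versus DMSO.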

For assay [8], the target named is Heat shock factor protein 1 (Homo sapiens) (UniProt Q00613). Briefly: ATG_HSE_CIS: Attagene CIS-FACTORIAL HepG2 Assay for human Heat Shock Transcription Factor 1 (HSE) (AID 2282953). The settings on record: HepG2 HSE cis-reporter, Attagene RNA transcription; actives raise or lower the signal. An outline of the steps: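 Endogenous transcription factor activity captured via cis-promoter reporter units transfected into HepG2; treatment lasted 24 h. Fluorescence intensity of reporter fragments analysed with bidirectional curve fitting, DMSO baseline.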
Sequence of Heat shock factor protein 1 (Homo sapiens) (Q00613 whole entry, looked up, the tested form may be a part): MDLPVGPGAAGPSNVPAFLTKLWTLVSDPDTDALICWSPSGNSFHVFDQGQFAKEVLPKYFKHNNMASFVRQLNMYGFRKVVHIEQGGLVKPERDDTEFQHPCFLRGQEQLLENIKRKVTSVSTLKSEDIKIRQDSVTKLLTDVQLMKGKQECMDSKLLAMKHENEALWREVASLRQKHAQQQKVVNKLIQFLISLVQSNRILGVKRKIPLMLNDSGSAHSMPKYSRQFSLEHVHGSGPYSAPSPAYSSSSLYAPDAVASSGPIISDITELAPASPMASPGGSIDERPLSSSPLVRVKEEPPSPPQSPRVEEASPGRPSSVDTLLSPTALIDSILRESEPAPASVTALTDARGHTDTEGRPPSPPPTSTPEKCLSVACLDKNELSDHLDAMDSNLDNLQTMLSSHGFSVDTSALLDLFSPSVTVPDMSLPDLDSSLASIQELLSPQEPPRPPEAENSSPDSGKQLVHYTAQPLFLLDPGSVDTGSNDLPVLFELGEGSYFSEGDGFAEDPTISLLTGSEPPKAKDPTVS

A short description of assay [9]: ATG_MRE_CIS: Attagene CIS-FACTORIAL HepG2 Assay for human Metal Responsive Element (MRE) (AID 2282954). Conditions: HepG2 MRE cis-reporter transcription, Attagene multiplex; actives raise or lower the signal. In a few lines: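 Endogenous MRE-dependent transcription read as reporter mRNA in transiently transfected human HepG2 cells at 24 h. RNA reverse-transcribed, PCR-amplified, labelled and resolved by capillary electrophoresis; gain or loss relative to DMSO.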

Assay [10] concerns the target Paired box protein Pax-6 (Homo sapiens) (UniProt P26367). Briefly: ATG_Pax6_CIS: Attagene CIS-FACTORIAL HepG2 Assay for human Paired Box 6 (PAX6) (AID 2282956). Conditions: HepG2 CIS-FACTORIAL PAX6 reporter transcription, RNA readout; actives raise or lower the signal. An outline of the steps:
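Values derive from bidirectional curve fitting of reporter mRNA signal relative to DMSO. HepG2 cells bearing transfected cis-regulated MRTUs were exposed for 24 h; transcripts were read by RT-PCR and capillary electrophoresis.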

Assay [11] is described as follows: ATG_PXRE_CIS: Attagene CIS-FACTORIAL HepG2 Assay for human Pregnane X Receptor Element (PXRE) (AID 2282957). The settings on record: HepG2 Attagene CIS-FACTORIAL PXRE reporter, mRNA; actives raise or lower the signal. An outline of the steps: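 Bidirectional activity, baselined to DMSO, derived from reporter mRNA fluorescence (RT-PCR plus capillary electrophoresis) in HepG2 cells bearing cis-promoter reporter units, 24 h exposure.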

Assay [12] is described as follows: ATG_PPRE_CIS: Attagene CIS-FACTORIAL HepG2 Assay for human Peroxisome Proliferator-activated Response Element (PPRE) (AID 2282958). Conditions: HepG2 PPRE cis-element reporter, Attagene transcription factor profiling; actives raise or lower the signal. In a few lines:
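HepG2, transient MRTU transfection (cis promoter elements, endogenous TFs). 24 h dosing. RNA → oligo(dT) RT → PCR → 6-FAM primer extension → HpaI digest → CE. Bidirectional fit vs DMSO.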

Assay [13] is described as follows: ATG_RORE_CIS: Attagene CIS-FACTORIAL HepG2 Assay for human RAR-related Orphan Receptor Element (RORE) (AID 2282959). The settings on record: HepG2 Attagene cis-factorial RORE reporter, mRNA; actives raise or lower the signal. In a few lines:
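Transient MRTU transfection of human HepG2 liver cells (FuGene 6); 24 h compound exposure; TriZol RNA, oligo(dT) RT, PCR, FAM labeling, HpaI cut, CE fragment analysis. DMSO = negative control/baseline.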

The nature of assay [14]: ATG_Sox_CIS: Attagene CIS-FACTORIAL HepG2 Assay for human SRY-box transcription factor (SOX) (AID 2282960). The settings on record: HepG2 Attagene cis-factorial SOX reporter, mRNA; actives raise or lower the signal. An outline of the steps: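 Endogenous factor activity in human liver HepG2 cells carrying transfected cis-regulated reporter units. RNA taken 24 h post-dose, reverse-transcribed, PCR-amplified and sized by capillary electrophoresis. Gain or loss of signal fitted relative to DMSO.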

The target of assay [15] is Transcription factor Sp1 (Homo sapiens) (UniProt P08047). Briefly: ATG_Sp1_CIS: Attagene CIS-FACTORIAL HepG2 Assay for human Specificity Protein 1 (Sp1) (AID 2282961). The settings on record: HepG2 Sp1 cis-reporter transcription, actives raise or lower the signal. In a few lines:
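Transient MRTU-transfected HepG2, 24 h compound exposure. Total RNA → oligo(dT) RT → PCR of reporter → 6-FAM primer extension → HpaI digest → CE. Endpoint fitted both directions vs DMSO.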

A short description of assay [16]: ATG_SREBP_CIS: Attagene CIS-FACTORIAL HepG2 Assay for human Sterol Regulatory Element Binding (SREBP) (AID 2282962). Conditions: HepG2 Attagene cis-factorial SREBP reporter, mRNA; actives raise or lower the signal. An outline of the steps: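 Values derive from bidirectional curve fitting with DMSO as baseline. The underlying measurement is reporter mRNA from cis-element-regulated units in transiently transfected HepG2, quantified by RT-PCR and capillary electrophoresis after 24 h exposure.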

The target of assay [17] is Signal transducer and activator of transcription 3 (Homo sapiens) (UniProt P40763). Put plainly: ATG_STAT3_CIS: Attagene CIS-FACTORIAL HepG2 Assay for human Signal Transducer and Activator of Transcription 3 (STAT3) (AID 2282963). The settings on record: HepG2, Attagene cis-factorial STAT3 reporter transcription; actives raise or lower the signal. In a few lines:
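Readout is reporter transcript quantified by RT-PCR and capillary electrophoresis, with 6-FAM primer extension and HpaI digestion. Total RNA is taken 24 h after dosing transiently transfected HepG2 carrying cis-regulated reporter units. Bidirectional fit against DMSO.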

A short description of assay [18]: ATG_TA_CIS: Attagene CIS-FACTORIAL HepG2 Assay for human TA Basal Promoter (AID 2282964). The settings on record: HepG2 Attagene CIS-factorial TA basal promoter reporter; actives raise or lower the signal. An outline of the steps:
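Fluorescence from labelled RT-PCR reporter fragments, separated by capillary electrophoresis, gives the signal. Cells: HepG2 transiently carrying multiple reporter units, 24 h chemical dosing. Gain or loss relative to DMSO.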

Assay [19] can be described thus: ATG_PBREM_CIS: Attagene CIS-FACTORIAL HepG2 Assay for human Phenobarbital-responsive Enhancer Module (PBREM) (AID 2282955). Conditions: HepG2 PBREM cis-reporter, Attagene multiplexed transcription; actives raise or lower the signal. In a few lines: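 Endogenous transcription factors in human liver HepG2 cells drive a PBREM cis-element reporter, whose transcript level after 24 h treatment is quantified by RT-PCR with capillary electrophoresis; activity fitted in both directions against DMSO.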

Sequence of Bile acid receptor (Homo sapiens) (Q96RI1 whole entry, looked up): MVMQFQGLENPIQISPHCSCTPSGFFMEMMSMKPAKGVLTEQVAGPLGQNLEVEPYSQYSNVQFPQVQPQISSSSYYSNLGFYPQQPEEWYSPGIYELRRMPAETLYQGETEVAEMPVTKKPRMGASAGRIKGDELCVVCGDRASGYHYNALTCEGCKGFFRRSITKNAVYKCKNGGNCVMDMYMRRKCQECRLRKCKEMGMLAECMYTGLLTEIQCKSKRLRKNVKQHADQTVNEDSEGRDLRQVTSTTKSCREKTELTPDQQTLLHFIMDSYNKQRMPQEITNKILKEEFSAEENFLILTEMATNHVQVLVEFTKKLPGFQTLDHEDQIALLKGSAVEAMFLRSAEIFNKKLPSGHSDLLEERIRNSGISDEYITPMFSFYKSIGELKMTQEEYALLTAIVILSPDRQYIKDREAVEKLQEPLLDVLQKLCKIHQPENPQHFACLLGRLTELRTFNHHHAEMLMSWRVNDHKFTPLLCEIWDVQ
Sequence of Hepatocyte nuclear factor 6 (Homo sapiens) (Q9UBC0 whole entry, looked up, the tested form may be a part): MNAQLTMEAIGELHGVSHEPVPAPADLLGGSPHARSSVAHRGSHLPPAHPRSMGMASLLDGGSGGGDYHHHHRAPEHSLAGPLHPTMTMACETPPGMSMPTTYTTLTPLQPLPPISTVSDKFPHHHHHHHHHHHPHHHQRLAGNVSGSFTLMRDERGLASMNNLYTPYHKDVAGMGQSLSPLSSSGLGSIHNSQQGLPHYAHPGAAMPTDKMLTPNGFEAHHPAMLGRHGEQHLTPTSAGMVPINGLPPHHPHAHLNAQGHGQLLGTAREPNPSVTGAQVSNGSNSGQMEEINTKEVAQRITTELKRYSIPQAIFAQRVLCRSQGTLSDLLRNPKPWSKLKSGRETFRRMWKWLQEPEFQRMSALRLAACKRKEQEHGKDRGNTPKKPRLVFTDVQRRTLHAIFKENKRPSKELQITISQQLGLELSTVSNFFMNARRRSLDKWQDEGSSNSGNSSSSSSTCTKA
Sequence of Paired box protein Pax-6 (Homo sapiens) (P26367 whole entry, looked up): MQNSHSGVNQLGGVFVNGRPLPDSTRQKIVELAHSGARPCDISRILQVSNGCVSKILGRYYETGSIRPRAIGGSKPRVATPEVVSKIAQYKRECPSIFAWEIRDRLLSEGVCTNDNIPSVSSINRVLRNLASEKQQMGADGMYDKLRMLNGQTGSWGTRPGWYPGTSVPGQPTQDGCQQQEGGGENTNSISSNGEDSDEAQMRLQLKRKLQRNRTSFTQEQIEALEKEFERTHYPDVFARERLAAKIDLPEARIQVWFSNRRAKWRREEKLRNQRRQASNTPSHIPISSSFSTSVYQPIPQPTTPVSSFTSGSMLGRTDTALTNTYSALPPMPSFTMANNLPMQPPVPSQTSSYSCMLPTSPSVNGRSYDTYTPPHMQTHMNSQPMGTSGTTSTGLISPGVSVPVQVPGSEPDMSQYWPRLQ
Sequence of Transcription factor Sp1 (Homo sapiens) (P08047 whole entry, looked up): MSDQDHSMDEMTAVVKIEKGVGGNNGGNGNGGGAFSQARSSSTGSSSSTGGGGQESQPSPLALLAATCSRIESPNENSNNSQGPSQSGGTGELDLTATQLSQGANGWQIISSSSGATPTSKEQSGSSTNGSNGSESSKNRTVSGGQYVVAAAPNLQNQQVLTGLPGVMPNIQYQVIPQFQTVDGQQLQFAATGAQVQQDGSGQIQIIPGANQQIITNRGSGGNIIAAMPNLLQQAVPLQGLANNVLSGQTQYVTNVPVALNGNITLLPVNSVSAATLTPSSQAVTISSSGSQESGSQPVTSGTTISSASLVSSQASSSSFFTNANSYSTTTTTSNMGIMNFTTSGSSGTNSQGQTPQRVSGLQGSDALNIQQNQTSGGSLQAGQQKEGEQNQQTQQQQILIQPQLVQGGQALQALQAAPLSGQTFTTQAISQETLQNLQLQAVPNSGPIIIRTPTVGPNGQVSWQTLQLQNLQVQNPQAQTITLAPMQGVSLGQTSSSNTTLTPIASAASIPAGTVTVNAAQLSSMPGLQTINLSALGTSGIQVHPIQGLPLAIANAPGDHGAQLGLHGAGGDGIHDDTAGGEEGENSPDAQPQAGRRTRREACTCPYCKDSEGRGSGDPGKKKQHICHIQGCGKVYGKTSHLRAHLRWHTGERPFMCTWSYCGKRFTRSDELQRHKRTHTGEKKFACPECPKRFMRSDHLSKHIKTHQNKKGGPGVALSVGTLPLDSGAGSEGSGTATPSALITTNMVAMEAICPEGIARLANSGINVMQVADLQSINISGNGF
Sequence of Signal transducer and activator of transcription 3 (Homo sapiens) (P40763 whole entry, looked up): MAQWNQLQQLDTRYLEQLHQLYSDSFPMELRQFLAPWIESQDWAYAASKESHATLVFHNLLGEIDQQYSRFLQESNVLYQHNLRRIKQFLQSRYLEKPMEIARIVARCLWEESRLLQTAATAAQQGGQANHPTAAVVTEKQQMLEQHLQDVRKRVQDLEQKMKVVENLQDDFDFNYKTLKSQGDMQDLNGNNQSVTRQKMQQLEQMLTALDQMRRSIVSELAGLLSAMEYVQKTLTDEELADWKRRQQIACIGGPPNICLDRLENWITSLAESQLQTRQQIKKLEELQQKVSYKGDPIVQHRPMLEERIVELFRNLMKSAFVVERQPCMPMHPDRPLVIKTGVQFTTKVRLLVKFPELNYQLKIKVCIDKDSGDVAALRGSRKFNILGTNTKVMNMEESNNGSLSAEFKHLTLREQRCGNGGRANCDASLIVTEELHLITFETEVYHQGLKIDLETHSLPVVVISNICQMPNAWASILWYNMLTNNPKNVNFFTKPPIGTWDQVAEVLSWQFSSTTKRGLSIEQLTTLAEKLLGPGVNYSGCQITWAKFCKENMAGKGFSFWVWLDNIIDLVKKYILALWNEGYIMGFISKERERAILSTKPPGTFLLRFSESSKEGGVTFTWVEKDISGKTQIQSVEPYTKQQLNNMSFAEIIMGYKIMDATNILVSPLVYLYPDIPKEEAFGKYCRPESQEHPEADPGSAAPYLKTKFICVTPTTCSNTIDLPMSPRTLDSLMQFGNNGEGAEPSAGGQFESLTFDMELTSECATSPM

Consider `Oc1ccc2c(c1)CCC2`, for which the compound was called inactive in assay [1], in assay [2], in assay [3], in assay [4], in [5] and in assay [6]. For the same compound, the result in [7], in [8], in assay [9], in assay [10], in [11] and in assay [12] was inactive. The compound was classed as inactive in assay [13], in assay [14], in assay [15], in [16], in assay [17] and in [18].
Regarding `CO[Si](C)(CCC(F)(F)C(F)(F)C(F)(F)C(F)(F)C(F)(F)C(F)(F)F)OC`, the call in assay [1], in assay [2], in assay [3], in [4], in assay [5] and in assay [6] was inactive. Moreover, the compound was classed as inactive in assay [7], in [8], in [9], in [19], in assay [11] and in assay [12]. Also, the compound was classed as inactive in [13], in [14], in [15], in assay [16] and in assay [17].
In the case of `O=C(c1ccccc1)c1ccc(O)cc1O`, the compound was classed as inactive in [1], in assay [2], in assay [3], in [4], in assay [5] and in assay [7]. Moreover, the compound was called inactive in [8], in [9], in [10], in assay [12], in assay [13] and in assay [14]. Besides, the call in [15], in [16] and in assay [17] was inactive. Also, in [11], the half-maximal activity concentration (AC50) (usually the concentration giving half of the maximal activity seen) is 48.6 µM (active).
For the compound `Cc1cnccn1`, the compound was called inactive in assay [1], in assay [2], in [3], in assay [4], in assay [5] and in assay [6]. Besides, the call in [7], in [8], in assay [9], in assay [19], in [10] and in [11] was inactive. For the same compound, the result in [12], in [13], in assay [14], in assay [15], in [16] and in [17] was inactive. For the same compound, the compound was classed as inactive in [18].
